Experimental data taken from PubChem BioAssay AID1845227 (National Center for Advancing Translational Sciences (NCATS), 2023).
Records with an inconclusive call do not appear. Active and inactive are the calls of the source. Calls follow the shape of the dose curve; as a rule, active = well fitted inhibition curve with a large enough effect; inconclusive = small, poorly fitted or top-dose-only effect; inactive = no such curve, though single readings can be large or run the other way.

molecular target: Luciferin 4-monooxygenase (Photinus pyralis) (UniProt P08659); assay: Confirmatory firefly luciferase (FLuc) qHTS assay for identification of artifact compounds; details: purified FLuc enzyme, luminescence, 5 min; series mostly up to 38.9 µM; activity change, negative = inhibition: at the top concentration
Description: PI: Alexander Tropsha Ph.D. UNC Eshelman School of Pharmacy University of North Carolina, Chapel Hill, North Carolina Hits from high-throughput screening (HTS) of chemical libraries are often false positives due to their interference with the assay detection technology. In response to this problem, we generated the largest publicly available library of chemical liabilities and developed a free webtool to predict HTS artifacts, both of which are described herein. More specifically, we generated, curated, and integrated HTS datasets for thiol reactivity, redox activity, and luciferase (firefly and nano) activity. Using these curated datasets, we developed and validated several Quantitative Structure-Interference Relationship (QSIR) models to predict nuisance behavior. […] These models were employed for virtual profiling of the National Center for Advancing Translational Science's (NCATS) in-house library, and 256 compounds for each assay were selected for the experimental validation of nuisance behavior. The BA for these external predictions ranged from 58 to 78% for compounds within the applicability domains of the models. […] The models developed in this study, along with aggregation models previously developed by our group (SCAM Detective) were implemented in "Liability Predictor," an online tool which may be used as part of chemical library design or for triaging HTS hits. Both the models and the curated datasets are publicly available at https://liability.mml.unc.edu/.
PROTOCOL TABLE SEQUENCE No. (e.g., 1, 2, 3, etc.); […] (e.g., Cells, Incubation, Reagent, etc.); VALUE; DESCRIPTION. 1; Reagent; 3 uL; Luciferase substrate mixture. 2; Compounds and control; 16 nL; Kalypsis pin tool (Wako USA) equipped with a 1536-well pin head. 3; Incubation; 15 min. 4; Reagent; 1 uL; Luciferase enzyme. 5; Incubation; 5 min. 6; Detection; Luminescence, ViewLux microplate reader. NOTES (numbers refer to Sequence numbers above) 1. 3 uL of luciferase substrate mixture containing D-luciferin and ATP (final concentrations of 10 uM and 10 uM, respectively) in assay buffer (10 mM Mg-acetate, 0.01% Tween-20, 0.05% bovine serum albumin, 50 mM Tris acetate, pH 7.6) was dispensed into all wells of a 1536-well assay plate (solid-bottom white plate; Greiner Bio One, Monroe, NC). 2. A Wako Pin-tool (Wako Automation, Richmond, VA) was used to transfer 16 nL of compounds (consisting of 7-plates in qHTS format, final concentration range 18.3 nM to 114 uM) or control PTC124 (final concentration range 1.22 nM to 40 uM). 3. 15 min. incubation at room temperature protected from light. 4. 1 uL of luciferase enzyme (final concentration 10 nM, Photinus pyralis luciferase) or buffer was dispensed for a final assay volume of 4 uL. 5. Plates were centrifuged (121xg, 15 seconds) and incubated for 5 minutes. 6. Samples were read for luminescence on a ViewLux CCD imager (PerkinElmer). Data were normalized to no-enzyme (0% activity) and no-inhibitor (DMSO; 100%) controls and the resulting percent inhibition data were fitted to a 4-parameter Hill equation using NCATS in-house software.
Potency is read from the fitted curve at half-maximal effect.

Compound	activity change, negative = inhibition	Potency
CC(=O)OCC(=O)[C@H]1CC[C@H]2[C@@H]3CC[C@H]4C[C@H](O)CC[C@]4(C)[C@H]3C(=O)C[C@]12C	4.2% [at 13.1 µM] (inactive)	–
O=C(O)c1cc[c]([Hg][S]c2ncnc3nc[nH]c23)cc1	–	12.2 µM (active)
C[C@@]12CCC(OS(=O)(=O)O)C[C@@H]1CCC1C2CC[C@]2(C)C(=O)CCC12 (stereo not given in full)	11.6% (inactive)	–
COC(=O)[C@]1(C)CC[C@@]2(C)CC[C@@]3(C)C4=CC=C5C(=CC(=O)C(O)=C5C)[C@@]4(C)CC[C@@]3(C)C2C1 (stereo not given in full)	-15.8% (inactive)	–
CN(C)[C@@H]1C(=O)C(C(N)=O)=C(O)[C@@]2(O)C(=O)C3=C(O)c4c(O)ccc(Cl)c4[C@@](C)(O)[C@H]3C[C@@H]12	-8.7% [at 13.1 µM] (inactive)	–
